In the library only some 12% were active in any assay of this set; here they are far more common.
Cav3 T inh = inhibitors of human Cav3.2 T-type calcium channel; 100,000 tested, 4% active; B-score at 10 µM; Cav3.2-expressing cells, Fluo-4 calcium fluorescence FDSS; hits give low values;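 active = single-dose well whose peak fluorescence ratio is a statistical outlier from its plate by either plate-standardised score or position-corrected B-score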
hDAT+cocaine = changed human dopamine transporter uptake under cocaine IC80 | LLC-PK1 hDAT cells, [14C]-dopamine uptake with cocaine IC80; actives deviate in either direction | Q01959 | 110,000 tested, 1.3% active | B-score at 10 µM | AID 449768;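 active = Z score or B-score, a plate-position-corrected score, falls beyond the plate's 99.7% confidence bounds, in either direction; inactive = both scores lie inside the 99.7% bounds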;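 note: scored against the spread of the other compound wells on the same plate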
PostGolgi yeast = growth inhibition of a yeast mutant, post-Golgi transport screen; post-Golgi transport phenotypic cell assay; inhibition, % at 10 µM; 98,000 tested, 0.9% active; AID 739;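 note: yeast cells grown in 1536-well plates; yeast grown about 18 h at 30C before absorbance read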
D1 allo mod = allosterically modulates the human D1 dopamine receptor. 58,000 tested, 5.9% active. B-score at 10 µM. HEK293 D1, CRE-luciferase, dopamine EC30 potentiation; actives deviate in either direction. AID 641. P21728;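 active = luminescence count or its row- and column-corrected plate score outside the 99.7% band of the plate's sample wells, on either side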
PLAP act = human PLAP activation | P05187 | purified PLAP enzyme, luminescent substrate read-out; hits give high values | activation fold at 20 µM | 96,000 tested, 1.2% active; in the data active = activation fold above about 2
Target sequence (P05187 whole entry, looked up): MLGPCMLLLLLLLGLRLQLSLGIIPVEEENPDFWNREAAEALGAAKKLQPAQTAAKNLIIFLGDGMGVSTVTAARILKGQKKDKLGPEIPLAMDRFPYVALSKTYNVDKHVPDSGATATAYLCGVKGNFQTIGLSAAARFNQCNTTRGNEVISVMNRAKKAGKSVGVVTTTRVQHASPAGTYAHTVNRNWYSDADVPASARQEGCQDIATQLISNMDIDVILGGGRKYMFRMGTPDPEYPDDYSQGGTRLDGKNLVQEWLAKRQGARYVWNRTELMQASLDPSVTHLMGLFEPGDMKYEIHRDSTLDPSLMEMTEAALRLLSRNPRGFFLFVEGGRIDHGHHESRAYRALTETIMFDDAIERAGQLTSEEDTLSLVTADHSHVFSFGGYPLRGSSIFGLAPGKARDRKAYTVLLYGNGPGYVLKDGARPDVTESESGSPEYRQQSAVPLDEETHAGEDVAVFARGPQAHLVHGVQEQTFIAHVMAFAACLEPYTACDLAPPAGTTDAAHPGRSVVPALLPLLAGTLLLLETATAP
PostGolgi ctrl = growth of the yeast control strain, post-Golgi counter-screen; 98,000 tested, 5% active; efflux-deficient yeast background strain, growth absorbance A615, 16 h; AID 738; inhibition, % at 10 µM
The depositor's hits bear a star; / = no result shown. Cut-off read from the data, not from the text of the source, unless noted: active = inhibition above about 30%; inactive = the rest.

SMILES	Cav3 T inh	hDAT+cocaine	PostGolgi yeast	D1 allo mod	PLAP act	PostGolgi ctrl
COc1ccc(-c2cc(-c3c(O)c(OC)c4occc4c3OC)[nH]n2)cc1	-2.4	0.0094	16	/	2.3*	56*
CCCCCC(C)n1[nH]c(=O)cc1N (stereo not drawn)	-0.55	-0.51	6	/	1.1	7
Cc1ccc2cc(CN(Cc3ccc(F)cc3)Cc3nnnn3C3CCCC3)c(=O)[nH]c2c1	-1	0.9	1	0.0071	1.6	41*
O=C(COC(=O)c1cccs1)c1ccc2c(c1)OCCO2	-1.7	0.44	-5	-3*	0.5	17
CC1=NN(c2ccccc2)C(=O)/C1=C/c1cc2cc(C)ccc2nc1N1CCCCC1	1.4	-1	0	/	1	48*
CCC(C(=O)N1CCc2ccccc2C1)n1nc(C)n2c(cc3occc32)c1=O (stereo not drawn)	0.66	-0.021	-4	-0.13	1.5	30*
O=C(c1ccco1)n1nc(-c2ccccc2)nc1NCc1ccco1	-0.049	-0.47	16	0.65	0.9	9
Cc1nc(N2CCN(C)CC2)[nH]c(=O)c1Cc1cccc2ccccc12	1.7	2.5*	-2	-2.9	1.3	1
Cc1cc2cc(CNC(=O)c3ccc(Br)o3)ccc2[nH]1	-6*	-0.32	/	-1.8	/	/
Cc1cc(NC(=O)c2c(-c3ccccc3Cl)noc2C)no1	-0.59	-0.26	-2	0.055	1	9
CC(=O)N1CCC(N(C(=O)Nc2c(F)cccc2F)C(C)C)CC1	0.25	-1.9	-14	/	1.1	4
CC1(C)CC(=O)C=C(NCCN2CCN(C(=O)Nc3ccccc3)CC2)C1	0.54	0.45	19	-0.088	0.9	3
CC1=NCCN1S(=O)(=O)c1cc(Cl)ccc1Cl	-0.25	0.7	14	0.074	1	6
CC1Cc2ccccc2N1C(=O)CSc1nnc(-c2ccc(S(=O)(=O)N3CCCC3)cc2)o1 (stereo not drawn)	0.027	-0.95	-4	-0.74	1.6	5
C[C@H]1CC[C@@]2(O[C@@H](CCO)C[C@H](O)[C@H]2O)O1	0.038	-0.18	/	/	/	/
COc1ccc(C2C(C(N)=O)=C(C)Nc3nc(-c4ccccc4Cl)nn32)c(OC)c1 (stereo not drawn)	-0.59	0.68	-6	0.11	0.9	17
COC(=O)c1sccc1NC(=O)CN(C)NS(=O)(=O)c1ccc(F)cc1	0.07	0.78	-13	/	0.9	17
COc1cc(CSc2ncn[nH]2)c(OC)cc1CSc1ncn[nH]1	-0.64	-0.57	3	-1.6	1.1	10
CCC(C)C(=O)Nc1nnc(-c2cccs2)s1 (stereo not drawn)	-1.4	0.0064	-4	0.39	1	3
Cc1noc(C)c1CSc1nnc(-c2ccccc2)n1N	-0.29	-8.6*	4	/	0.9	0
O=S(=O)(NCc1ccccc1)c1cccc(S(=O)(=O)N2CCOCC2)c1	0.0052	0.057	-3	/	0.7	-9
CCn1c(SC(C)C)nnc1-c1cc(-c2ccccc2)sc1N	-3.7*	1.6	/	/	/	/
Cc1cc(Cl)c(S(=O)(=O)N2CCCCCC2)cc1OCC(N)=O	0.055	-0.019	-4	-0.24	0.9	17
Cc1ccc(S(=O)(=O)N2CCN(C(=O)N(c3ccccc3)c3ccccc3)CC2)cc1	-1.2	-0.82	-8	/	1.6	94*
COc1ccc(Cl)cc1NC(=O)C1CSC(c2ccncc2)=N1 (stereo not drawn)	-0.74	0.029	/	2.5	/	/
SMILES	Cav3 T inh	hDAT+cocaine	PostGolgi yeast	D1 allo mod	PLAP act	PostGolgi ctrl
COc1ccc(S(=O)(=O)Cc2ccc(C(=O)N3CCN(c4cccc(C)c4C)CC3)o2)cc1	-2	-0.34	1	-0.66	1.4	35*
COCCn1nnnc1C(c1cccs1)N1CCN(c2nc3ccccc3s2)CC1 (stereo not drawn)	-2.4	0.59	-2	-0.67	1.6	16
COC(=O)c1ccc(CSc2nnc(-c3ccncc3)n2Cc2ccccc2)o1	2	1.7	2	1.9	1.2	2
CCOC(=O)C1=C(CSc2nc(-c3ccncc3)ccc2C#N)OC(N)=C(C#N)C1c1cccnc1 (stereo not drawn)	-5*	0.22	-4	3.6	1.5	-6
O=C(Cn1cccc1C(=O)c1ccccc1)NCc1ccco1	-0.47	-0.8	1	-3.5*	1	26
O=C(c1ccco1)N1CCN(CC(O)Cn2c3ccccc3c3ccccc32)CC1 (stereo not drawn)	-4.8*	1.7	2	-0.015	1.6	14
COc1ccc(-n2c(C)cc(C(=O)Cn3nnc4ccccc4c3=O)c2C)cc1	-1.9	0.23	-3	-0.51	1.5	23
Cc1nn(C2CCCCC2)c(N)c1-c1ccccc1	-3.4*	-0.25	-1	-0.74	1	1
CCN(CC)CCNc1nc(-c2ccccc2)c2c(c1C#N)CC(C)(C)OC2	-3.7*	0.0088	-5	/	1.4	5
CCOC(=O)C1CCN(C(=O)c2cccc(C(=O)N3CCC(C(=O)OCC)CC3)c2)CC1	-1.3	0.66	-2	-0.17	1.8	6
CCN(CCNC(=O)C1CCCN(Cc2nc(-c3ccc(OC)cc3)oc2C)C1)c1ccccc1 (stereo not drawn)	-4.9*	-0.79	6	0.33	1.4	5
CCC1=NC(c2ccccc2OC)N(O)C1(C)C (stereo not drawn)	0.7	-0.5	-5	-0.23	1	-2
CC/C(=C\C(=O)c1ccncc1)Nc1ccc(Br)cc1	-1.1	0.098	34*	/	1.1	37*
C=C1CSc2nc3ccccc3c(=O)n21	1	0.011	-4	/	1	24
COc1cccc2c1C(CO)N1C(C#N)C3CC(C(=O)O)C(C1C2)N3C (stereo not drawn)	0.082	-0.55	/	/	/	/
CCc1nnc(NC(=O)c2ccc(-c3cccc(C(F)(F)F)c3)o2)s1	0.25	-7.6*	5	-0.71	1.3	13
Cc1ccccc1CS(=O)(=O)CCC(=O)NCCN1CCN(c2cccc(Cl)c2)CC1	/	/	15	-3.6*	1.5	1
COc1ccc(OC)c(S(=O)(=O)NCCc2ccccc2)c1	-2.6	0.26	9	/	1.1	9
Cc1nc2sc(-c3ccccc3)cc2c(=O)n1-n1cccc1	0.52	0.58	11	-0.37	1	1
Cn1c(CNc2ccc(Cl)cc2)nnc1SCc1ccccc1	-2.3	0.28	105*	-0.54	0.7	96*
Cc1ccc(-c2ccc(=O)n(CC(=O)N3CCN(c4cc(Cl)ccc4C)CC3)n2)cc1	-1.9	0.47	17	/	1.1	47*
Cc1ccc(-n2ncc3c(NCCCn4ccnc4)ncnc32)c(C)c1	2	0.0056	/	/	1	/
CC(=O)N1CCN=C1SCc1c(F)cccc1Cl	0.09	-0.81	3	0.89	0.8	32*
Cc1ccc(OCC(=O)N2CCC(N3CCCCCC3)CC2)cc1	0.47	0.99	-2	0.014	1.4	35*
Cc1ccccc1C(C(=O)NCc1ccco1)N(CC1CCCO1)C(=O)Cn1nnc2ccccc21 (stereo not drawn)	-3.8*	0.25	-4	/	1.4	-2

From PubChem BioAssay
